Results on 38 compounds are retold here after PubChem BioAssay (NCATS).

Test [1] in a line: Primary qHTS for small molecule stabilizers of the endoplasmic reticulum resident proteome: Secreted ER Calcium Modulated Protein (SERCaMP) assay (AID 1508630). Note: % is set by controls: 0 for no effect and ±100 for the full control effect. The conditions noted are these: SH-SY5Y GLuc-SERCaMP (Gaussia luciferase released on ER calcium loss) secretion, thapsigargin, luminescence; series mostly up to 38.4 µM. A digest of the protocol:
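The SH-SY5Y reporter protocol was run at 3 concentrations up to 38.3 uM (primary) or 11 concentrations (follow-up): 16 h compound, 100 nM thapsigargin for 4 h, then extracellular luciferase luminescence.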

The nature of test [2]: A High-Content qHTS Against Drug Library for the Identification of Small Molecules that Inhibit DYT1 Early Onset Primary Dystonia-Associated Cell Pathology (AID 1645839; calls by dose curve). The conditions noted are these: HEK293 Flp-In EGFP-delE TorsinA, punctate imaging, 48 h; series mostly up to 46.1 µM. A digest of the protocol:
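Cells were seeded and left for 24 h, then dosed with compound alongside tetracycline induction of mutant EGFP-TorsinA. They were incubated for 48 h, fixed in 4% paraformaldehyde, permeabilized and imaged for mislocalization (%pathology) and cell count.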

Test [3] addresses Cytochrome P450 2D6 (Homo sapiens) (UniProt P10635). Description: Cytochrome P450 family 2 subfamily D member 6 (CYP2D6) small molecule antagonists: luciferase biochemical (cell-free) qHTS assay (AID 1645840; active = well fitted curve in the direction sought with a large enough effect in the repeat runs; an effect the other way counts as inactive or inconclusive; note: nearly all actives have a fitted effect of over 55% in size; note: potency is the fitted concentration of half-maximal effect; for activity change, negative = inhibition: % is set by controls: 0 for no effect and ±100 for the full control effect). As to conditions: P450-Glo CYP2D6 enzyme, luciferin luminescence, 1 h; series mostly up to 57.4 µM. A digest of the protocol:
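P450-Glo CYP2D6 system: proluciferin substrate converted by enzyme to luciferin, read by luminescence proportional to activity. Enzyme-substrate mix with compound 10 min at room temperature, then NADPH regeneration 1 h before detection reagent.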
Background: Quantitative high-throughput screening tests each substance at several concentrations.

Test [4] has as its target Cytochrome P450 3A4 (Homo sapiens) (UniProt P08684). Description: Cytochrome P450 family 3 subfamily A member 4 (CYP3A4) small molecule antagonists: luciferase qHTS assay (AID 1645841; active = well fitted curve in the direction sought with a large enough effect in the repeat runs; an effect the other way counts as inactive or inconclusive; note: nearly all actives have a fitted effect of over 45% in size). The conditions noted are these: P450-Glo CYP3A4 enzyme assay, luciferin luminescence; series mostly up to 57.4 µM. A digest of the protocol:
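P450-Glo CYP3A4 enzyme with proluciferin substrate preincubated 10 min with compound at room temperature, then NADPH regeneration 1 h. Luciferin detection reagent added for 20 min; luminescence recorded. Ketoconazole positive control.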

Test [5] deals with Cytochrome P450 2C9 (Homo sapiens) (UniProt P11712). Description: Cytochrome P450 family 2 subfamily C member 9 (CYP2C9) small molecule antagonists: luciferase biochemical (cell-free) qHTS assay (AID 1645842; active = well fitted curve in the direction sought with a large enough effect in the repeat runs; an effect the other way counts as inactive or inconclusive; note: nearly all actives have a fitted effect of over 55% in size; note: potency is the fitted concentration of half-maximal effect; for activity change, negative = inhibition: % is set by controls: 0 for no effect and ±100 for the full control effect). As to conditions: P450-Glo CYP2C9 enzyme assay, luciferin luminescence; series mostly up to 57.4 µM. A digest of the protocol:
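P450-Glo CYP2C9 system: proluciferin substrate with enzyme in mix containing 0.4% BSA, 10 min at room temperature, then NADPH regeneration solution added and incubated 1 h at 37C. Detection reagent stopped reaction; luminescence read after 20 min as RLU.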

Test [6] can be described thus: Primary qHTS for inhibitors of nuclear receptor binding SET domain protein 2 (NSD2) in an isogenic RCH-ACV NSD2 p.E1099K mutant (9B) (AID 1645876). Note: nearly all actives have a fitted effect of over 70% in size. The conditions noted are these: RCH-ACV (leukaemia line) NSD2 E1099K (9B) viability, CellTiter-Glo, 72 h; series mostly up to 44.9 µM.
The nature of test [7]: Counterscreen qHTS for small molecule stabilizers of the endoplasmic reticulum resident proteome: GLuc-NoTag assay (AID 1508627).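 Note: 0% = thapsigargin alone and -100% = DMSO vehicle control.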 As to conditions: Gaussia luciferase NoTag secretion counterscreen, luminescence, thapsigargin 100 nM for final 4 h; series mostly up to 76.4 µM. The gist of the method:
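Counterscreen line: SH-SY5Y-GLuc-NoTag. Seed, 5 h; compound, 19 h; thapsigargin 100 nM, 4 h; 37C/5% CO2. Readout: secreted GLuc luminescence, coelenterazine 0.07x final, no lysis.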
Background: A counterscreen serves to expose hits that act by an unwanted route or on another target.

Test [8] can be described thus: Confirmatory qHTS for small molecule stabilizers of the endoplasmic reticulum resident proteome: Secreted ER Calcium Modulated Protein (SERCaMP) assay (AID 1508628). Note: nearly all actives have a fitted effect of over 40% in size. Note: potency is the fitted concentration of half-maximal effect. The conditions noted are these: SERCaMP secreted luciferase ER calcium/proteostasis reporter; series mostly up to 76.3 µM. A digest of the protocol:
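Reporter secretion upon ER calcium depletion (100 nM thapsigargin, 4 h, 37C) is measured as medium luminescence with coelenterazine, after 16 h compound pretreatment of SH-SY5Y-GLuc-SERCaMP cells; primary at three concentrations up to 38.3 uM, follow-up at 11 (up to 76.6 uM).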

Test [9] in a line: Cell Viability qHTS for small molecule stabilizers of the endoplasmic reticulum resident proteome (AID 1508629).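 Note: human SH-SY5Y neuroblastoma cells carrying the GLuc-SERCaMP reporter; compound exposure about 46 h in total before the viability read; % is set by controls: 0 for no effect and ±100 for the full control effect.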 As to conditions: cell viability counter-screen, 100 nM thapsigargin for final 4 h.

Records with an inconclusive call do not appear. Unmarked numbers belong to inactive results. The source made the active and inactive calls. Unless noted, calls come from the whole dose curve; as a rule, active = well fitted curve in the direction sought with a large enough effect; inconclusive = small, poorly fitted or top-dose-only effect, or another doubt; inactive = no such curve, though single readings can be large; an effect the other way counts as inactive or inconclusive.

Cytochrome P450 2C9 (Homo sapiens), sequence (P11712 whole entry, looked up): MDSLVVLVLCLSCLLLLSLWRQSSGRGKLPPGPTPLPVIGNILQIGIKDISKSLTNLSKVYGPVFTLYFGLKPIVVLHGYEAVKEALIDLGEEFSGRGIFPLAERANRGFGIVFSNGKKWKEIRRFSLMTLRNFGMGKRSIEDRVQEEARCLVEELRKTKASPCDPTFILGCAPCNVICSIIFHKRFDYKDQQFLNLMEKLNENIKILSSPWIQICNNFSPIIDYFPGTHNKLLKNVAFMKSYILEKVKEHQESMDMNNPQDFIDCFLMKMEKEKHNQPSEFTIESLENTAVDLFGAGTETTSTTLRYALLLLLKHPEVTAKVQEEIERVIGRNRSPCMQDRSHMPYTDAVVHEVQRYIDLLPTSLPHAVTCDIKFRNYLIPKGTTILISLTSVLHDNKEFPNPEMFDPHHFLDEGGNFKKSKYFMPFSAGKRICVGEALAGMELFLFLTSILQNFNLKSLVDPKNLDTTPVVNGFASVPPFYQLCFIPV
Cytochrome P450 2D6 (Homo sapiens), sequence (P10635 whole entry, looked up): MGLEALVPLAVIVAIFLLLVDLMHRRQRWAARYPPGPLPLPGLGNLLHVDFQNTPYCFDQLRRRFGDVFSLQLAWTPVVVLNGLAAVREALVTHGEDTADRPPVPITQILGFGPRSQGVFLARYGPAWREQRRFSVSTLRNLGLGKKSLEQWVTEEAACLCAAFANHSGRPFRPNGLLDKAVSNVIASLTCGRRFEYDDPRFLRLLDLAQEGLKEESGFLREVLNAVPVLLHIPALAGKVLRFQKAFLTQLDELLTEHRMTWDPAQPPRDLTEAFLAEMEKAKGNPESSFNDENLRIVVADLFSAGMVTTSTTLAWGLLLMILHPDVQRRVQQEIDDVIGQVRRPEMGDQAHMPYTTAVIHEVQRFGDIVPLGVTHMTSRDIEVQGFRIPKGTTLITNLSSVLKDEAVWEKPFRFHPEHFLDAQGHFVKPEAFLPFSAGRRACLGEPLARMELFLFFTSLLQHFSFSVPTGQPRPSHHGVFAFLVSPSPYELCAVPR
Cytochrome P450 3A4 (Homo sapiens), sequence (P08684 whole entry, looked up): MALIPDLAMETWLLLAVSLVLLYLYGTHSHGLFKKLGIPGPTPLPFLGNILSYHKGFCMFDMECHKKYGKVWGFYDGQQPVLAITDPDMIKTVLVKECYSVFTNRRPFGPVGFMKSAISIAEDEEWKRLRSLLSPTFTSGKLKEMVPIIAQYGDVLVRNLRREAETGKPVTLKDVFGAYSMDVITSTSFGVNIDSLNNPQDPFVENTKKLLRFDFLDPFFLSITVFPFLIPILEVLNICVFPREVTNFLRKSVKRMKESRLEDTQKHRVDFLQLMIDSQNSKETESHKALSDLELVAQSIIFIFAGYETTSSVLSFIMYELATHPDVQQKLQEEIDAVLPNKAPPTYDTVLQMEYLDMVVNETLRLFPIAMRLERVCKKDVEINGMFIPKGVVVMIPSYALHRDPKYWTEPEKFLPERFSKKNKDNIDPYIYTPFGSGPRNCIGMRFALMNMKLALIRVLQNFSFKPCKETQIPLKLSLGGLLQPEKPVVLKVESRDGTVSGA

Consider `C[C@@H](N)C(=O)O`, for which the outcome in test [1] and in test [4] was inactive. In addition, the Potency entry in [2], in test [3], in test [5] and in test [6] was “inactive” throughout.
`Cc1onc(-c2ccccc2)c1-c1ccc(S(N)(=O)=O)cc1`: in test [1], the result was inactive. Besides, the Potency result in test [2] is “inactive”.
On to `CCS(=O)(=O)CCn1c([N+](=O)[O-])cnc1C`, for which, in [1], the outcome was inactive. For the same compound, in test [2], the Potency result is “inactive”.
Regarding `CC(=O)N(CC(O)CN(C(C)=O)c1c(I)c(C(=O)NCC(O)CO)c(I)c(C(=O)NCC(O)CO)c1I)c1c(I)c(C(=O)NCC(O)CO)c(I)c(C(=O)NCC(O)CO)c1I` (centres undefined), the outcome in [1] and in [4] was inactive. Moreover, the Potency result in test [2], in test [3] and in [6] was “inactive” in each case.
Consider `CCN(CC)CC1CCCCN1CC(=O)N1c2ccccc2C(=O)Nc2cccnc21` (centres undefined), for which the result in [1] and in test [4] was inactive. Further, the Potency entry in [2] and in test [3] was “inactive” each time.
`C=CCOc1ccccc1OCC(O)CNC(C)C` (centres undefined): in [1], the outcome was inactive. Further, the Potency entry in test [2] and in test [5] was “inactive” throughout. Further, the Potency in [3] was 13.8 µM (active).
For `CC(=O)[C@@]1(O)CC[C@H]2[C@@H]3C[C@H](C)C4=CC(=O)C=C[C@]4(C)[C@@]3(F)[C@@H](O)C[C@@]21C`, the outcome in test [1] was inactive. The Potency entry in test [2], in test [3] and in [6] was “inactive” each time. Further, the Potency in test [5] is 4.36 µM (active).
Take `O=C(CN1CCNCC1)NC1CCCCC1`: the outcome in test [1] and in test [4] was inactive. Moreover, the Potency entry in test [2], in test [3], in [5] and in test [6] was “inactive” throughout.
For the compound `O=C(O)Cc1ccc(CCNS(=O)(=O)c2ccc(Cl)cc2)cc1`, in test [1], the outcome was inactive. Besides, the Potency result in test [2] and in test [3] was “inactive” each time.
As for `OCc1ccc(Cl)cc1Cl`, the result in test [1] and in test [4] was inactive. Moreover, the Potency entry in test [2], in test [3] and in test [6] was “inactive” in each case.
`CCN(CC)C(=O)c1cccc(C)c1`: the outcome in test [7] was inactive. Further, the Potency result in test [8], in [2], in test [3], in [5] and in test [6] was “inactive” throughout. Besides, the max response in test [9] is 12.2%.
Take `C[C@@H](c1ncncc1F)C(O)(Cn1cncn1)c1ccc(F)cc1F` (some centres undefined): the outcome in test [1] was inactive. In addition, the Potency entry in test [2] and in [3] was “inactive” each time.
As for `COc1ccc(C(=O)N2CCN(CC(=O)N3CCOCC3)CC2)cc1`, the compound was called inactive in test [7]. Besides, the Potency entry in [8], in test [2], in test [3], in test [5] and in test [6] was “inactive” in each case. Besides, the max response in [9] is 17.3%.
On to `CCCCCCCCCCCCCCCCN`, for which the outcome in [1] and in test [4] was inactive. For the same compound, the Potency entry in [2], in test [3] and in test [5] was “inactive” in each case.
With `CCN(CC)S(=O)(=O)c1ccc(C(=O)O)cc1`, the outcome in test [1] and in test [4] was inactive. The Potency entry in [2], in test [3] and in test [6] was “inactive” in each case.
For the compound `CCOc1ccccc1O[C@H](c1ccccc1)[C@H]1CNCCO1`, in [8], the Potency was 22.4 µM (active). In addition, the max response in test [9] is 9.87%. The Potency entry in test [2] and in test [5] was “inactive” throughout.
`CNc1c2c(nn1C)CCCC2`: the outcome in [1] was inactive. Besides, the Potency result in [2], in test [3] and in [5] was “inactive” in each case.
For the compound `CCCOC(=O)c1ccc(N)cc1`, in [1], the outcome was inactive. Moreover, the Potency result in test [2] and in test [3] was “inactive” in each case.
On to `CCCCCCCCCCOc1cc2c(=O)c(C(=O)OCC)c[nH]c2cc1OCC`, for which the activity change, negative = inhibition in test [1] is 2.46% [at 3.88 µM]; in test [3], 3.17% [at 4.83 µM]; in test [5] it was 5.88% [at 4.83 µM]. Moreover, in test [2], the % pathology change, negative = correction is 23.7% [at 4.63 µM]. The outcome in [6] was “inactive [at 4.96 µM]”.
For `Nc1ncnc2c1ncn2[C@@H]1O[C@H](COP(=O)(O)O)[C@@H](O)[C@H]1O`, the outcome in test [1] was inactive. The Potency result in test [2], in [3], in [5] and in test [6] was “inactive” throughout.
Regarding `Cn1c([N+](=O)[O-])cnc1COC(N)=O`, the result in [1] was inactive. Further, the Potency entry in test [2], in test [3], in test [5] and in test [6] was “inactive” throughout.
Consider `O=c1[nH]c2cc(C(F)(F)F)c(N3CCOCC3)cc2n(CP(=O)(O)O)c1=O`, for which the outcome in [1] was inactive. Also, the Potency entry in test [2], in test [3] and in test [5] was “inactive” each time.
For the compound `NCc1ccc(S(N)(=O)=O)cc1`, the outcome in test [1] and in test [4] was inactive. For the same compound, the Potency result in [2] and in test [3] was “inactive” in each case.
For the compound `Cc1ccc2c(c1)c1c3n2CCNC3CCC1` (centres undefined), the result in test [7] and in test [1] was inactive. Further, the Potency result in test [8] and in [6] was “inactive” in each case.
For the compound `O=C(O)c1ccc[n+]([O-])c1`, the result in [1] was inactive. Further, the Potency result in [2], in test [3] and in [5] was “inactive” in each case.
Turning to `NC(=O)c1ccc([N+](=O)[O-])cc1Cl`, in test [1], the result was inactive. The Potency entry in test [2], in [3] and in [5] was “inactive” throughout.
Consider `Cn1cc(C(=O)[C@@H]2CCc3nc[nH]c3C2)c2ccccc21`, for which the call in test [7] was inactive. Also, the max response in [9] was 11.5%. Moreover, the Potency entry in test [2] and in test [5] was “inactive” each time. Also, in [3], the Potency was 12.3 µM (active).
With `OC(CCN1CCCC1)(c1ccccc1)C1CCCCC1` (centres undefined), the Potency in test [8] was 3.98 µM (active). Moreover, the Potency result in [2] was “inactive”.
Take `O=C(O)c1ccccc1C(=O)Nc1ccc(S(=O)(=O)Nc2nccs2)cc1`: the outcome in test [1] was inactive. Moreover, the Potency result in [2], in test [3], in test [5] and in [6] was “inactive” each time.
In the case of `COC(=O)c1ccc(O)cc1`, the result in test [1] was inactive. For the same compound, the Potency result in [2], in [3], in test [5] and in test [6] was “inactive” each time.
Regarding `O=C(O)CNC(=O)c1ccccc1I`, in [1], the outcome was inactive. For the same compound, the Potency result in test [2] and in test [3] was “inactive” throughout.
As to `NNC(=O)CP(=O)(c1ccccc1)c1ccccc1`, the result in [1] was inactive. Also, the Potency entry in test [2] and in test [3] was “inactive” throughout. The Potency in test [5] is 15.5 µM (active).
As to `CCCC(O)C(CC)CO` (centres undefined), the compound was classed as inactive in test [7]. In addition, the Potency result in test [8], in test [2], in test [3], in test [5] and in test [6] was “inactive” throughout. Further, the max response in [9] is 29.3%.
For `CCN1CC(CCN2CCOCC2)C(c2ccccc2)(c2ccccc2)C1=O` (centres undefined), the result in [1] was inactive. Also, the Potency entry in test [2] and in [5] was “inactive” each time. For the same compound, the Potency in test [3] is 0.436 µM (active).
Regarding `NC(N)=NS(=O)(=O)c1ccc(N)cc1`, the result in test [1] and in test [4] was inactive. Also, the Potency result in test [2], in test [3] and in test [6] was “inactive” in each case.
For `Nc1c2c(nc3c1CCC3)CCCC2`, the result in [1] was inactive. In addition, the Potency entry in test [2], in test [5] and in [6] was “inactive” throughout. Moreover, in test [3], the Potency was 12.3 µM (active).
As to `O=C(/C=C/c1ccc(O)c(O)c1)O[C@@H]1C[C@@](OC(=O)/C=C/c2ccc(O)c(O)c2)(C(=O)O)C[C@@H](O)[C@@H]1O`, the outcome in test [1] was inactive. Besides, the Potency result in [2] and in [3] was “inactive” throughout.
As to `Cc1c(C(=O)NCCO)[n+](=O)c2ccccc2n1[O-]`, the outcome in test [1] and in test [4] was inactive. The Potency result in test [2], in test [3], in test [5] and in test [6] was “inactive” throughout.
